This is part of a sample that, as a whole, favours compounds with a hit. Of some 83,000 tested, about 20% had one in any assay.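 Assay: single dose, 48 h. Readout: percent growth (0 = no net growth; negative = cell death). Active: <10.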 Calls of active or inactive are those of the source.
Assays:
Assay in all cases: NCI-60 one-dose screen, 48 h (100 = growth as untreated, 0 = no growth, -100 = all killed)
Settings in all cases: 10 µM unless noted
SK-MEL-2 melanoma = test system: SK-MEL-2 melanoma
EKVX NSCLC = test system: EKVX NSCLC
SN12C renal = test system: SN12C renal
UO-31 renal = test system: UO-31 renal
TK-10 renal = test system: TK-10 renal
ACHN renal = test system: ACHN renal
CAKI-1 renal = test system: CAKI-1 renal
A498 renal = test system: A498 renal
CCRF-CEM leukemia = test system: CCRF-CEM leukemia
MOLT-4 leukemia = test system: MOLT-4 leukemia

Measured: growth

CCC(CC)(N(CC(=O)O)CC(=O)O)C(CC)(CC)N(CC(=O)O)CC(=O)O
inactive: SK-MEL-2 melanoma 112% | EKVX NSCLC 117% | SN12C renal 94.8% | UO-31 renal 103% | TK-10 renal 103% | ACHN renal 116% | CAKI-1 renal 98.4% | A498 renal 126% | CCRF-CEM leukemia 93% | MOLT-4 leukemia 107%

CO[C@H](C(=O)[C@@H](O)[C@@H](C)O)[C@@H]1Cc2cc3cc(O[C@H]4C[C@@H](O[C@H]5C[C@@H](O)[C@H](O)C(C)O5)[C@H](O)C(C)O4)c(C)c(O)c3c(O)c2C(=O)[C@H]1O[C@H]1C[C@@H](O[C@H]2C[C@@H](O[C@H]3C[C@@H](OC)[C@H](O)C(C)O3)[C@@H](O)C(C)O2)C(O)(O)C(C)O1 (stereo not given in full)
inactive: EKVX NSCLC 18% | TK-10 renal 12.1% | CCRF-CEM leukemia 34.2% | MOLT-4 leukemia 18%
active: SK-MEL-2 melanoma -79.2% | SN12C renal 8.08% | UO-31 renal 3.17% | ACHN renal 0.683% | CAKI-1 renal 6.9% | A498 renal -35.7%

CN1CCN(c2ccc3c(c2)nc(NNC(=O)c2cnccn2)c2cccn23)CC1
active: UO-31 renal 3.3% | ACHN renal 8.28%
inactive: SK-MEL-2 melanoma 64.8% | EKVX NSCLC 30.1% | SN12C renal 27.6% | TK-10 renal 44.8% | CAKI-1 renal 22.5% | A498 renal 31.4% | CCRF-CEM leukemia 11.4% | MOLT-4 leukemia 13.9%

CCNc1nc(-c2ccc(F)cc2)c(C#N)c(=O)n1C
active: A498 renal -9.07%
inactive: SK-MEL-2 melanoma 77.8% | EKVX NSCLC 29.1% | SN12C renal 69.1% | UO-31 renal 41.2% | TK-10 renal 34% | ACHN renal 52.5% | CAKI-1 renal 53.3% | CCRF-CEM leukemia 85.9% | MOLT-4 leukemia 71.6%

COc1cccc2c(N=NC(=O)c3ccc(S(N)(=O)=O)cc3)c(O)[nH]c12
inactive: SK-MEL-2 melanoma 112% | EKVX NSCLC 98.4% | SN12C renal 98.3% | UO-31 renal 76.7% | TK-10 renal 108% | ACHN renal 105% | CAKI-1 renal 93.6% | A498 renal 94.8% | CCRF-CEM leukemia 112% | MOLT-4 leukemia 109%

O=C1NC(=Nc2ccc(O)cc2)S/C1=C\c1cccs1
inactive: SK-MEL-2 melanoma 97.9% | EKVX NSCLC 38.8% | SN12C renal 46.1% | UO-31 renal 52.5% | TK-10 renal 69.3% | ACHN renal 30.3% | CAKI-1 renal 40.9% | A498 renal 15.9% | CCRF-CEM leukemia 11.9% | MOLT-4 leukemia 23.1%

Clc1ccc(-c2cn3ccsc3n2)c(Cl)c1Cl
inactive: SK-MEL-2 melanoma 88.6% | EKVX NSCLC 65.2% | SN12C renal 77.9% | UO-31 renal 70.1% | TK-10 renal 105% | ACHN renal 90.1% | CAKI-1 renal 71.8% | A498 renal 76.7% | CCRF-CEM leukemia 93.6% | MOLT-4 leukemia 80.4%

O=C(Nc1ncc(Cc2ccccc2Cl)s1)c1cccs1
inactive: SK-MEL-2 melanoma 69.4% | EKVX NSCLC 77.7% | SN12C renal 82.5% | UO-31 renal 70.8% | TK-10 renal 88% | ACHN renal 73.2% | CAKI-1 renal 41.8% | A498 renal 67.1% | CCRF-CEM leukemia 66.2% | MOLT-4 leukemia 61.7%

Cc1c2ccccc2nc2c1ccc1cccnc12
inactive: SK-MEL-2 melanoma 95.5% | EKVX NSCLC 62.7% | SN12C renal 88.7% | UO-31 renal 83.9% | TK-10 renal 96.1% | ACHN renal 97.3% | CAKI-1 renal 77% | A498 renal 80.2% | CCRF-CEM leukemia 77.8% | MOLT-4 leukemia 68.3%

Cc1cc2oc(=O)cc(CP(=O)(O)O)c2cc1O
inactive: SK-MEL-2 melanoma 102% | EKVX NSCLC 97.1% | SN12C renal 93.5% | UO-31 renal 70.4% | TK-10 renal 107% | ACHN renal 101% | CAKI-1 renal 90.9% | A498 renal 80.8% | CCRF-CEM leukemia 103% | MOLT-4 leukemia 104%

Cc1nc2ccccc2c(/C=C/c2ccc(C(F)(F)F)cc2)c1C(=O)/C=C/c1ccccc1
active: SK-MEL-2 melanoma -43.6% | EKVX NSCLC 8.76% | SN12C renal -25.9% | UO-31 renal -96.1% | TK-10 renal 7.75% | ACHN renal -54.6% | CAKI-1 renal 0.887% | A498 renal -31.4% | CCRF-CEM leukemia 5.84% | MOLT-4 leukemia 4.86%

Cc1nc2sc(C(=O)Nc3cccc(Cl)c3)c(N)c2cc1C(O)c1ccccc1 (stereo not given)
active: A498 renal 8.38%
inactive: SK-MEL-2 melanoma 49.9% | EKVX NSCLC 44.6% | SN12C renal 24.4% | UO-31 renal 45.7% | TK-10 renal 62.4% | ACHN renal 30.5% | CAKI-1 renal 46.4% | CCRF-CEM leukemia 17.1% | MOLT-4 leukemia 14.5%

Cn1cc(-c2csc(-c3cn(C(=O)OC(C)(C)C)c4ccccc34)n2)c2ccnc(Cl)c21
inactive: SK-MEL-2 melanoma 96.5% | EKVX NSCLC 62.8% | SN12C renal 55.1% | UO-31 renal 58.4% | TK-10 renal 52.8% | ACHN renal 32.7% | CAKI-1 renal 80% | A498 renal 88.4% | CCRF-CEM leukemia 61.7% | MOLT-4 leukemia 66.8%

COc1ccc(/C(C)=C(\c2ccc(OCCN3CCCCCC3)cc2)c2ccc(OC(=O)c3ccccc3)cc2)cc1
inactive: SK-MEL-2 melanoma 54.6% | EKVX NSCLC 74.4% | SN12C renal 56.2% | UO-31 renal 26.2% | TK-10 renal 74.5% | ACHN renal 72.3% | CAKI-1 renal 52.9% | A498 renal 82.1% | CCRF-CEM leukemia 26.8% | MOLT-4 leukemia 17.4%

COc1cc(C2=NN(C(C)=O)C(c3ccc(N(C)C)cc3)C2)cc(OC)c1OC (stereo not given)
inactive: SK-MEL-2 melanoma 90% | EKVX NSCLC 94.7% | SN12C renal 86.4% | UO-31 renal 79.6% | TK-10 renal 109% | ACHN renal 91.8% | CAKI-1 renal 15.3% | A498 renal 76% | CCRF-CEM leukemia 14.6% | MOLT-4 leukemia 80.8%

CC(=O)c1cc(-c2ccccc2N)n(-c2ccc3c(c2)OCO3)c1C
active: A498 renal -12%
inactive: SK-MEL-2 melanoma 51.6% | EKVX NSCLC 50.9% | SN12C renal 29.1% | UO-31 renal 40.2% | TK-10 renal 45.6% | ACHN renal 21.2% | CAKI-1 renal 41.7% | CCRF-CEM leukemia 11.8% | MOLT-4 leukemia 16.1%

COc1ccc(-c2cc(-c3ccc(OC)cc3)nc(NCCCNc3ccnc4cc(Cl)ccc34)n2)cc1
active: SN12C renal -62.3% | CCRF-CEM leukemia 3.08% | MOLT-4 leukemia 1.68%
inactive: SK-MEL-2 melanoma 83.9% | EKVX NSCLC 80.4% | UO-31 renal 48.9% | TK-10 renal 127% | ACHN renal 96.2% | CAKI-1 renal 75.3% | A498 renal 23.2%

COc1ccc2nc3ccccc3c(NCc3ccccc3)c2c1
active: A498 renal -14.3% | MOLT-4 leukemia 8.01%
inactive: SK-MEL-2 melanoma 47.9% | EKVX NSCLC 26.9% | SN12C renal 22.4% | UO-31 renal 13.8% | TK-10 renal 38.7% | ACHN renal 12.8% | CAKI-1 renal 25.8% | CCRF-CEM leukemia 33.4%

COc1ccc(C(O)c2cc3c(N)c(C(=O)Nc4cccc(Cl)c4)sc3nc2C)cc1 (stereo not given)
inactive: SK-MEL-2 melanoma 53.7% | EKVX NSCLC 48.4% | SN12C renal 22.2% | UO-31 renal 45.4% | TK-10 renal 64% | ACHN renal 30.3% | CAKI-1 renal 24.7% | MOLT-4 leukemia 15.4%
active: A498 renal 8.34% | CCRF-CEM leukemia 8.82%

COc1ccc(C(C)=O)cc1S(N)(=O)=O
inactive: SK-MEL-2 melanoma 87.9% | EKVX NSCLC 106% | SN12C renal 101% | UO-31 renal 90.7% | TK-10 renal 81.4% | ACHN renal 102% | CAKI-1 renal 93.8% | A498 renal 101% | CCRF-CEM leukemia 96.8% | MOLT-4 leukemia 86.4%

COc1cc(OC)cc(C2C(C#N)=C(N)Oc3c2ccc2ccc(O)cc32)c1 (stereo not given)
active: SN12C renal 9.97% | CCRF-CEM leukemia 7.39% | MOLT-4 leukemia 7.26%
inactive: SK-MEL-2 melanoma 21.3% | EKVX NSCLC 32.9% | UO-31 renal 18.7% | TK-10 renal 48.3% | ACHN renal 15.8% | CAKI-1 renal 21.1% | A498 renal 32.1%

CCOC(=O)c1cn2ncnc(Oc3ccc(NC(=O)NC4CC4)c(F)c3)c2c1C
inactive: SK-MEL-2 melanoma 114% | EKVX NSCLC 96.3% | SN12C renal 95.1% | UO-31 renal 70.6% | TK-10 renal 119% | ACHN renal 93.5% | CAKI-1 renal 102% | A498 renal 54.2% | CCRF-CEM leukemia 90.9% | MOLT-4 leukemia 104%

CC(C)C[C@@H](C(=O)N[C@H](C(=O)OC1CCCC1)c1ccccc1)[C@H](O)C(=O)NO
inactive: SK-MEL-2 melanoma 33.2% | EKVX NSCLC 67.5% | SN12C renal 86.5% | UO-31 renal 50.8% | TK-10 renal 70.4% | ACHN renal 85.9% | CAKI-1 renal 76.2% | A498 renal 40.7% | CCRF-CEM leukemia 67.8% | MOLT-4 leukemia 63.4%

O=C(c1ccc(Cl)cc1Cl)N1c2ccccc2Sc2ccccc21
inactive: SK-MEL-2 melanoma 88.7% | EKVX NSCLC 75.7% | SN12C renal 66.9% | UO-31 renal 65.3% | TK-10 renal 73.3% | ACHN renal 60.7% | CAKI-1 renal 50.5% | A498 renal 68.9% | CCRF-CEM leukemia 57.2% | MOLT-4 leukemia 26.4%

CCC/C(=N\NC(N)=O)C(OC)OC
inactive: SK-MEL-2 melanoma 104% | EKVX NSCLC 111% | SN12C renal 107% | UO-31 renal 89.3% | TK-10 renal 85.3% | ACHN renal 105% | CAKI-1 renal 114% | A498 renal 91.1% | CCRF-CEM leukemia 106% | MOLT-4 leukemia 121%

COc1ccc(-c2oc(=O)ccc2-c2cc(OC)c(OC)c(OC)c2)cc1O
active: CAKI-1 renal -11.6% | A498 renal -1.78% | CCRF-CEM leukemia 4.14%
inactive: SK-MEL-2 melanoma 39.9% | EKVX NSCLC 49.5% | SN12C renal 36.8% | UO-31 renal 21.9% | TK-10 renal 61.6% | ACHN renal 56% | MOLT-4 leukemia 20.5%

Reference: PubChem BioAssay (NCI)
